Where “and” joins values, the source holds several entries; their conditions need not be identical. Equal entries are not always repeated. Records with an inconclusive call do not appear. Where a structure was tested more than once in an assay, its records may differ in their call. Calls of active or inactive are those of the source. Unless noted, calls follow the shape of the full dose curve.

Assay [1] is described as follows: Nuclear factor erythroid 2-related factor 2/antioxidant responsive element (Nrf2/ARE) small molecule agonists: qHTS cell viability counter screen in human keratinocytes (AID 1919968; active = well fitted curve in the direction sought with a large enough effect in the repeat runs; an effect the other way counts as inactive or inconclusive; also: nearly all actives have a fitted effect of over 55% in size; also: potency is read from the fitted curve at half-maximal effect). The procedure, abridged:
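Cytotoxicity was multiplexed with the Nrf2/ARE luciferase assay in the same wells. Stably transfected HaCaT keratinocytes were treated with test compounds for 23 h at 37 C. Cell viability was then measured by CellTiter-Fluor fluorescence.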
(In general: In qHTS, concentration-response curves come from the screen itself.)

Assay [2] in a line: Nuclear factor erythroid 2-related factor 2/antioxidant responsive element (Nrf2/ARE) small molecule agonists: luciferase reporter gene qHTS assay in human keratinocytes (AID 1919969). Also: nearly all actives have a fitted effect of over 35% in size. Also: potency is read from the fitted curve at half-maximal effect. In general terms: A reporter such as luciferase makes a cellular process visible.
Assay [3] concerns the target Gonadotropin-releasing hormone receptor (Homo sapiens) (UniProt P30968). Put plainly: Human gonadotropin-releasing hormone receptor (GnRHR) small molecule agonists, calcium flux assay in GnRHR-HEK293 cells (AID 1920063). Also: nearly all actives have a fitted effect of over 35% in size. Also: potency is read from the fitted curve at half-maximal effect. An outline of the steps: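 Agonist activity was measured as intracellular calcium flux in HEK293 cells engineered to stably express human GnRHR. After dye loading for 1 hour at 37 C, compounds in DMSO were added and fluorescence was followed for 3 minutes.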
(A change in cytosolic calcium serves as a functional read-out for many receptors and channels.)

Assay [4] concerns the target KiSS-1 receptor (Homo sapiens) (UniProt Q969F8). The experiment in a line: Human kisspeptin (KISS1R) small molecule agonists, calcium flux assay in KISS1R-HEK293 cells (AID 1920064; active = well fitted curve in the direction sought with a large enough effect in the repeat runs; an effect the other way counts as inactive or inconclusive). An outline of the steps:
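Agonist activity is monitored as intracellular calcium rise in engineered HEK293 cells carrying human KISS1R. Cells are dye-loaded for 1 h at 37 C before compound addition, and fluorescence is recorded for 3 min.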

Assay [5] can be described thus: G protein-coupled receptor (GPCR) small molecule agonists, calcium flux assay: HEK293 wild type cell line counter screen (AID 1920065). The procedure, abridged:
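Seed cells, incubate 18 h (37 C, 5% CO2); add calcium dye, 1 h at 37 C; pin-transfer compounds, ATP control or DMSO; read fluorescence 480/540 nm each second for 3 min.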

The nature of assay [6]: p53 small molecule agonists, cell-based qHTS assay with human liver microsomes (AID 1963577).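 Also: p53 response element beta-lactamase reporter cells with liver microsomes plus NADPH.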 An outline of the steps: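 Reporter activation was measured by LiveBLAzer fluorescence intensity in p53RE-bla cells, which had been exposed to compounds for 16 h at 37 C alongside 0.5 mg/mL human liver microsomes and 0.5 mg/mL NADPH (final concentrations).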
Assay [7] is described as follows: p53 small molecule agonists, cell-based qHTS assay with rat liver microsomes (AID 1963578). The procedure, abridged: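 Compound in DMSO added to p53RE-bla cells 5 h post-plating; rat microsomes/NADPH 0.5 mg/mL final; 16 h, 37 C; LiveBLAzer 2 h RT.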
Assay [8] in a line: p53 small molecule agonists, cell-based qHTS assay with human liver microsomes: qHTS cell viability counter screen (AID 1963579). Also: nearly all actives have a fitted effect of over 45% in size. Also: potency is read from the fitted curve at half-maximal effect. An outline of the steps: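 HLM-supplemented (0.5 mg/mL final) and NADPH-supplemented (0.5 mg/mL final) p53RE-bla cultures, 4,000 cells per well, were dosed with compounds in DMSO for 16 h at 37 C; luminescent ATP detection (CellTiter-Glo, 30 min, room temperature) quantified surviving cells.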

Assay [9] is described as follows: p53 small molecule agonists, cell-based qHTS assay with rat liver microsomes: qHTS cell viability counter screen (AID 1963580). Also: nearly all actives have a fitted effect of over 45% in size. Also: potency is read from the fitted curve at half-maximal effect. The procedure, abridged: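 Cytotoxicity counter screen: intracellular ATP measured by CellTiter-Glo luminescence in the same wells as the beta-lactamase reporter read, on HCT-116 p53RE-bla cells exposed 16 h at 37 C to compounds with rat liver microsomes and NADPH, each 0.5 mg/mL final.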

Assay [10] in a line: p53 small molecule agonists, cell-based qHTS assay: qHTS cell viability counter screen (AID 1963581). Also: nearly all actives have a fitted effect of over 45% in size. Also: potency is read from the fitted curve at half-maximal effect. The procedure, abridged:
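Viability was counter-screened in parallel with the p53 agonist reporter by measuring intracellular ATP luminescence in the same HCT-116 p53RE-bla wells after 16 h compound treatment at 37 C.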

In assay [11] the target is 5-hydroxytryptamine receptor 2A (Homo sapiens) (UniProt P28223). The experiment in a line: 5-hydroxytryptamine receptor 2A (HTR2A) small molecule antagonists, cell-based qHTS assay (AID 1963586). Also: nearly all actives have a fitted effect of over 45% in size. Also: potency is read from the fitted curve at half-maximal effect. The procedure, abridged: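 CHO cells stably expressing human HTR2A were plated for 18 h at 37 C, then loaded with calcium dye for 1 h. Compounds were preincubated 5 min at room temperature before DOI (4 nM solution) was added. Kinetic fluorescence was read for 3 min.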
5-hydroxytryptamine receptor 2A (Homo sapiens), sequence (P28223 whole entry, looked up): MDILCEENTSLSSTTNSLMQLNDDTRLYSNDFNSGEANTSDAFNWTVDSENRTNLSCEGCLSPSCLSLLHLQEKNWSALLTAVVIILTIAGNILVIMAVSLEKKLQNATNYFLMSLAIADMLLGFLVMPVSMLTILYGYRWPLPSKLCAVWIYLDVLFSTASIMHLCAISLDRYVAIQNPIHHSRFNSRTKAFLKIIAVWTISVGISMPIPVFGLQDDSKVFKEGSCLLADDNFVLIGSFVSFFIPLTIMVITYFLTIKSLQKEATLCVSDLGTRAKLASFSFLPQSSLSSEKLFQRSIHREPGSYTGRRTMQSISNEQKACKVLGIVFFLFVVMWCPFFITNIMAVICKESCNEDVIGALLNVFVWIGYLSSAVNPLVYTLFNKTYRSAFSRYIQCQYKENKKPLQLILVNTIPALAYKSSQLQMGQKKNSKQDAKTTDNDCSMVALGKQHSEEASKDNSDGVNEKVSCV

Assay [12] shares this target. Put plainly: 5-hydroxytryptamine receptor 2A (HTR2A) small molecule agonists, cell-based qHTS assay (AID 1963587). Also: nearly all actives have a fitted effect of over 30% in size. The procedure, abridged:
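CHO cells stably expressing human HTR2A, plated 18 h, loaded with calcium dye 1 h at 37 C. Agonist mode: compounds added and intracellular calcium fluorescence recorded kinetically for 2 min at 1 sec intervals.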

Assay [13] addresses Muscarinic acetylcholine receptor M1 (Homo sapiens) (UniProt P11229). Put plainly: Cholinergic receptor muscarinic 1 (CHRM1) small molecule antagonists, cell-based qHTS assay (AID 1963588). Also: nearly all actives have a fitted effect of over 40% in size. Also: potency is read from the fitted curve at half-maximal effect. The procedure, abridged: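 Compounds were tested at 15 concentrations in three independent runs. Dye-loaded CHRM1-CHO cells were exposed 5 min at room temperature before stimulation by acetylcholine added at 50nM. Intracellular calcium was read kinetically on FDSS for 3 min.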

Assay [14] has the same target. The experiment in a line: Cholinergic receptor muscarinic 1 (CHRM1) small molecule agonists, cell-based qHTS assay (AID 1963589). Also: nearly all actives have a fitted effect of over 35% in size. An outline of the steps:
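Cells were plated and incubated 18 h at 37 C/5% CO2, loaded with calcium dye for 1 h at 37 C, then treated with compounds in DMSO. Fluorescence was recorded kinetically at 1 sec intervals.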

Assay [15] in a line: cAMP Responsive Elements (CRE) small molecule agonists, cell-based qHTS assay (AID 1963590). The procedure, abridged:
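Cells carrying a CRE-driven beta-lactamase reporter (HEK 293T) are seeded, incubated overnight (18 h), and treated with test compounds for 3 h at 37 C; reporter activity is then detected with a FRET substrate after 2 h at room temperature.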

The nature of assay [16]: cAMP Responsive Elements (CRE) small molecule antagonists, cell-based qHTS assay (AID 1963591; active = well fitted inhibition curve with a large enough effect in the signal ratio in the repeat runs, not every such curve was filed as active; the % refers to the signal ratio). The procedure, abridged:
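Cells (CRE-bla HEK 293T, DMEM with 10% dialyzed FBS and 25 mM HEPES) are seeded and incubated 18 h. Compounds are added with NKH477 agonist at 0.25 uM final for 3 h, then FRET substrate for 2 h.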

Assay [17] concerns the target Beta-2 adrenergic receptor (Homo sapiens) (UniProt P07550). Put plainly: Adrenergic beta2 receptor (ADRB2) small molecule antagonists, cell-based qHTS assay (AID 1963592). Also: series mostly up to about 92 µM; nearly all actives have a fitted effect of over 50% in size. An outline of the steps: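 Assay format: CHO-ADRB2 cells, 18-20hr seeding at 37C/5% CO2, then compound plus 1nM isoproterenol agonist mix for 0.5hr RT. Homogeneous time-resolved fluorescence cAMP detection after 1hr, expressed as 665/615 nm ratio.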

For assay [18], the target named is D(2) dopamine receptor (Homo sapiens) (UniProt P14416). The experiment in a line: Dopamine D2 receptor (DRD2) small molecule agonists, cell-based qHTS assay (AID 1963594). Also: nearly all actives have a fitted effect of over 35% in size. The procedure, abridged:
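HEK293 cells stably expressing human DRD2, pre-treated with PDE inhibitor Ro20-1724 (0.1 mM final) and compound 10 min at room temperature, then stimulated with NKH477 (200nM […]) for 30 min. cAMP read by HTRF (665/620 nm).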

Assay [19] shares this target. The experiment in a line: Dopamine D2 receptor (DRD2) small molecule antagonists, cell-based qHTS assay (AID 1963595; active = well fitted inhibition curve with a large enough effect in the signal ratio in the repeat runs, with a control signal flat; the % refers to the signal ratio). The procedure, abridged: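 In this cell-based antagonist screen, compounds act for 10 min at room temperature before a 30 min challenge with 12 nM quinpirole and 200 nM NKH477. cAMP is quantified by HTRF competition in DRD2-HEK293 cells containing 0.1 mM Ro20-1724.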

A short description of assay [20]: p53 small molecule agonists, cell-based qHTS assay (AID 1963582; active = well fitted activation curve with a large enough effect in the signal ratio in the repeat runs, not every such curve was filed as active; the % refers to the signal ratio). An outline of the steps: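 Cells carrying a p53-responsive bla reporter are treated with test compounds for 16 h at 37 C; beta-lactamase activity is then detected with LiveBLAzer B/G FRET substrate after 2 h at room temperature.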
% is scaled to controls: 0 for no effect and ±100 for the full control effect.

Gonadotropin-releasing hormone receptor (Homo sapiens), sequence (P30968 whole entry, looked up): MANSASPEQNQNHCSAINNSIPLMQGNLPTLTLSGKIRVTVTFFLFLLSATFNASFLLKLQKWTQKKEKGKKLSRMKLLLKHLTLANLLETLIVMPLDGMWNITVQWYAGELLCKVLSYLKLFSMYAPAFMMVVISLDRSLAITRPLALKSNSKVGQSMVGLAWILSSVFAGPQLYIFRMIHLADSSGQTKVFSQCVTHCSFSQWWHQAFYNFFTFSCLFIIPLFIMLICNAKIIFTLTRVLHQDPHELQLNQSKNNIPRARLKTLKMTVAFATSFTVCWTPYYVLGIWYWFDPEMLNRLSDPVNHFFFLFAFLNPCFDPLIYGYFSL
Muscarinic acetylcholine receptor M1 (Homo sapiens), sequence (P11229 whole entry, looked up): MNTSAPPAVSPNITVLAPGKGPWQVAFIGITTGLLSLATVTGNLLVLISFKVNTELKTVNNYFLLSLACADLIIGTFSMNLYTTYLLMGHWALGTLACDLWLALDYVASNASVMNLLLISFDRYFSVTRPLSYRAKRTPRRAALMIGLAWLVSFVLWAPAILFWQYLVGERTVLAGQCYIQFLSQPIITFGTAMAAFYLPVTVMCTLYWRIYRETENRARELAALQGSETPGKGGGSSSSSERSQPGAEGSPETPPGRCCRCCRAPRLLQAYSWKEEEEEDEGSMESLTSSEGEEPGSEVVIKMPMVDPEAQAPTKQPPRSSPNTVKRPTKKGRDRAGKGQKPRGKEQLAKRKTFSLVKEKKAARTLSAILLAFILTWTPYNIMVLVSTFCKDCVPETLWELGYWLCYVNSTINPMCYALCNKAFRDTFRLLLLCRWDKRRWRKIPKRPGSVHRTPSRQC
Beta-2 adrenergic receptor (Homo sapiens), sequence (P07550 whole entry, looked up): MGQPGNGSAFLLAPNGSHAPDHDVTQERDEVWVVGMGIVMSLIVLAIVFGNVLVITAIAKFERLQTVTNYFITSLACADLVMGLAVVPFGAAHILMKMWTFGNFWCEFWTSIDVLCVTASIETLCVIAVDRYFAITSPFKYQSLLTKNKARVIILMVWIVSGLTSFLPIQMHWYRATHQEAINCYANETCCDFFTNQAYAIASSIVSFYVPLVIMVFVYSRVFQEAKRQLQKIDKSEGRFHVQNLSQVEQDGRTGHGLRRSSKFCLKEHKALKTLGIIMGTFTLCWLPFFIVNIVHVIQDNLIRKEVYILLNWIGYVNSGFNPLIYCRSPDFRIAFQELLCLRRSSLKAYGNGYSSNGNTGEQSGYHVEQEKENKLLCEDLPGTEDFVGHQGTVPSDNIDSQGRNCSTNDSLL
D(2) dopamine receptor (Homo sapiens), sequence (P14416 whole entry, looked up): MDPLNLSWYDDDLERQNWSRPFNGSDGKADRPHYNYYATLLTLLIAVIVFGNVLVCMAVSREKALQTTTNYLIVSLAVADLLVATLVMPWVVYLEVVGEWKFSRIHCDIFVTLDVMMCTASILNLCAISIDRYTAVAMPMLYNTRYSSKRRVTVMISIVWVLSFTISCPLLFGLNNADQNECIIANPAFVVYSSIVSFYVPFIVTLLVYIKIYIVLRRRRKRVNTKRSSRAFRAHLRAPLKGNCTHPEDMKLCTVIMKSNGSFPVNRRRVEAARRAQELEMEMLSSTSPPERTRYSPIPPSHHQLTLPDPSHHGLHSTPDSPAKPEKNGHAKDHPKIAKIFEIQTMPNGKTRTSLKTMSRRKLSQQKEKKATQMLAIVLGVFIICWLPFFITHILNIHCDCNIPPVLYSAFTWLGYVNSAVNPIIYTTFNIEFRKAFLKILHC
KiSS-1 receptor (Homo sapiens), sequence (Q969F8 whole entry, looked up): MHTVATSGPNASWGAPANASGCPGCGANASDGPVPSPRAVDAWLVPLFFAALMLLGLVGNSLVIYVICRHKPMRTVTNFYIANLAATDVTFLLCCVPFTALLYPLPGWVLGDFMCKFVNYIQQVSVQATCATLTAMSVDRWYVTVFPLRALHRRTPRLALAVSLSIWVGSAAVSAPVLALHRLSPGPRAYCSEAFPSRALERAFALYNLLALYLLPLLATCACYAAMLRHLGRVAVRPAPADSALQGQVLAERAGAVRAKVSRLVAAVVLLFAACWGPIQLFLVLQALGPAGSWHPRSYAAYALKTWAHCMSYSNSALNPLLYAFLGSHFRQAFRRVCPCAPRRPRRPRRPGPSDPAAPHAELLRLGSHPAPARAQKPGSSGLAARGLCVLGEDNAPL

`CC(C)[N+](C)(CCC(C(N)=O)(c1ccccc1)c1ccccc1)C(C)C`: the Potency result in assay [1], in assay [2], in [3], in assay [4], in assay [5] and in assay [6] was “inactive” in each case. The Potency entry in [7], in assay [8], in [9], in assay [10], in [11] and in assay [12] was “inactive” each time. For the same compound, the Potency entry in assay [14], in assay [15], in [16], in assay [17], in assay [18] and in assay [19] was “inactive” in each case. In addition, the Potency in assay [13] was 2.3 nM (active).

Consider `CCC(=O)O[C@H]1CC[C@H]2[C@@H]3CCC4=CC(=O)CC[C@]4(C)[C@H]3CC[C@]12C`, for which the Potency result in [1], in assay [2], in assay [3], in assay [4], in assay [5] and in assay [6] was “inactive” in each case. For the same compound, the Potency result in [7], in assay [8], in [9], in assay [10], in [20] and in assay [12] was “inactive” each time. The Potency entry in assay [14], in assay [17], in [18] and in assay [19] was “inactive” throughout. Further, the Potency in assay [13] is 5.3 µM (active) and 4.6 µM (active).

Turning to `CCOC(=O)C1(c2ccccc2)CCN(CCC(C#N)(c2ccccc2)c2ccccc2)CC1`, the Potency result in assay [1], in assay [2], in [3], in assay [4], in [5] and in assay [6] was “inactive” in each case. Further, the Potency result in [7], in [8], in assay [9], in [10], in assay [12] and in assay [13] was “inactive” each time. The Potency result in assay [14], in assay [15], in assay [16], in [17] and in assay [19] was “inactive” each time. Further, the Potency in assay [11] was 130 nM (active).

Regarding `CCCCCCCCCCCCCCCC[n+]1ccccc1`, the Potency is 29.8 µM (active) [middle of 4 runs] in assay [1]; 25.7 µM (active) and 38.9 µM (active) and 17.1 µM (active) in [3]; 36.3 µM (active) and 40.2 µM (active) and inactive in assay [8]; 42.7 µM (active) and inactive in assay [9]; 45.8 µM (active) and inactive in assay [10]. Also, the Potency result in assay [2], in [4], in [5], in assay [6], in assay [7] and in [20] was “inactive” in each case. For the same compound, the Potency result in assay [17] and in [18] was “inactive” throughout.

With `Cc1cccc(N=Nc2ccc(N(C)C)cc2)c1`, the Potency entry in [1], in assay [3], in assay [4], in assay [5], in assay [6] and in assay [7] was “inactive” in each case. For the same compound, the Potency result in [8], in assay [9], in assay [10], in assay [11], in assay [12] and in assay [13] was “inactive” each time. Besides, the Potency entry in assay [14], in assay [15], in [16], in assay [17] and in assay [18] was “inactive” in each case. For the same compound, the Potency in [2] is 247 nM (active) and 1.72 µM (active).

On to `CCN(Cc1ccc(Cl)nc1)/C(=C/[N+](=O)[O-])NC`, for which the Potency entry in assay [1], in assay [2], in assay [3], in [4], in assay [5] and in [6] was “inactive” in each case. In addition, the Potency result in assay [7], in [8], in assay [9], in assay [10], in [11] and in assay [12] was “inactive” each time. Besides, the Potency result in assay [13], in assay [14], in assay [15], in assay [16], in assay [17] and in assay [18] was “inactive” each time. Further, the Potency entry in assay [19] is “inactive”.

Consider `c1ccc(N=NNc2ccccc2)cc1`, for which the Potency entry in [1], in assay [3], in assay [4], in assay [5], in [6] and in assay [7] was “inactive” throughout. Besides, the Potency entry in assay [8], in [9], in [10], in [20], in assay [12] and in [13] was “inactive” each time. Also, the Potency entry in assay [14], in assay [15], in assay [16], in assay [17] and in [19] was “inactive” each time. In [2], the Potency is 28.3 µM (active) and 61.1 µM (active).

For `Nc1ccccc1C(=O)OCCc1ccccc1`, the Potency result in [1], in assay [3], in assay [4], in [5], in assay [6] and in [7] was “inactive” each time. For the same compound, the Potency result in assay [8], in assay [9], in [10], in [20], in assay [12] and in [13] was “inactive” throughout. Besides, the Potency result in assay [14], in assay [17], in assay [18] and in [19] was “inactive” each time. Besides, the Potency in assay [2] was 488 nM (active) and inactive.

For the origin of these results see PubChem BioAssay (Tox21).
